Source: ChEMBL document CHEMBL1201862, “PubChem BioAssay data set” (2004)
Measured potencies and affinities stand elsewhere.

Assay: M. tuberculosis growth inhibition, dose response, 7H9 media, purified and synthesized compounds, set 5 (AID 504903); call rule not given here
Format: functional

SMILES | IC90
CNC(=O)CSc1nc2ccccc2c(=O)[nH]1 | > 100 µM (active)
Cc1[nH]c2ccccc2c1C(=O)COC(=O)c1ccc([N+](=O)[O-])s1 | > 50.5 µM (active)
O=C(CSc1ccccn1)NC1CCCCC1 | > 100 µM (active)
CCCc1cc(C(N)=S)ccn1 | > 100 µM (active)
